Test results taken from ChEMBL document CHEMBL3988442, “University of Dundee, Small-Polar-MMV Screening Library” (2021).
Screen size: about 48,000 compounds; about 13,000 (27%) showed an effect of 50% or more. Some of the results follow.

These compounds were tested on Wolbachia pipientis (assay: Anti-Wolbachia Cell-Based Screen). Settings: 5 µM.
Assay type: functional
Set-up: scale not given: in the data most compounds retested in dose-response had high values

SMILES | Percent Effect
CC(C)n1cnnc1CN(C)Cc1ccc(CO)o1 | -7.369%
Cc1ccc(CN2CCOC3(COCCN(C(C)C)C3)C2)s1.O=C(O)C(F)(F)F.O=C(O)C(F)(F)F (stereo not given) | -2.418%
O=C(Nc1cc(C(F)(F)F)ccc1Cl)c1ccc(N2CCOCC2)nn1 | -2.027%
Cc1cc(C)n(CC2CN(Cc3nc(C)c(C)o3)CCO2)n1 (stereo not given) | 127.2%
COCCNc1ccc(-c2noc([C@@H]3CCCN3)n2)cn1 | 5.755%
CCS(=O)(=O)N1CCO[C@H]2[C@H](Oc3ncccc3F)CC[C@@H]21.O=C(O)C(F)(F)F | 5.015%
CNc1cncc(C2CCN(C(=O)c3coc(C)n3)CC2)n1 | 81.53%
CN(C)c1ncccc1CNCc1cccc(O)c1 | 107.5%
CCC(C)NC(=O)Cn1ccc2c(C)nn(CC)c2c1=O (stereo not given) | 121.4%
CC(=O)N(C)CC(=O)Nc1cccc(N2CCN(CC3CC3)CC2)c1 | -2.755%
CC(C)n1cnnc1CCNCc1cn(CCC(N)=O)c2ccccc12 | -8.335%
CCOCc1ccc(NC(=O)NC2CCCn3nc(CC)nc32)cc1 (stereo not given) | -7.286%
COc1c(CNCc2cccc(CS(C)(=O)=O)c2)c(C)nn1C | -2.544%
O=C(NCc1cnn2cccnc12)C1CC(=O)N(Cc2cccnc2)C1 (stereo not given) | -5.518%
COCC(=O)N1CC[C@@H]2CN(Cc3cccnc3)S(=O)(=O)[C@@H]2CC1 | 104.6%
COc1ccnc(N2CCN(C(=O)Cc3ccsc3)CC2)n1 | 128.2%
OCc1ccc(CN2CCC(n3cc(-c4ccsc4)nn3)CC2)o1 | -3.234%
Cc1ccc2c(n1)N(CC1CC1)CCN(Cc1cnn(C)c1)C2 | 122.1%
CCOc1ccccc1-n1c(C2CC2)n[nH]c1=O | 101.4%
Cc1cnc(C(=O)N2CCC3(CC2)CC(c2ccccc2)C(=O)N3)cn1 (stereo not given) | -6.858%
Cc1c(C2CCOC(C)(C)C2)nc(N)c(C#N)c1-c1ccc(O)cc1 (stereo not given) | 105.2%
CC(C)c1nc(CN(C)S(=O)(=O)c2cccs2)cs1 | 0.03171%
O=C(Cn1ccnc1)N1CCC(n2cc(-c3cccc(Cl)c3)nn2)CC1 | 2.937%
O=C(c1ccco1)N1C[C@H]2CCCN(C(=O)c3ccsc3)[C@H]2C1 | -8.905%
COCc1cnc2n1CCN(C1CCC1)C2C.O=C(O)C(F)(F)F (stereo not given) | 11.12%
CC(C)C(C(=O)N1CCN(Cc2ccncc2)CC1)n1cncn1 (stereo not given) | -9.917%
CC(C)N(Cc1ccc(C#N)cc1)C(=O)Nc1ccncc1 | -13.59%

SMILES | Percent Effect
O=C(Nc1cc(F)ccc1OCC1CCCO1)c1ccc(O)nc1 (stereo not given) | 10.58%
Cc1nc(NC(=O)C2CCCN(C(N)=O)C2)sc1-c1ccccc1 (stereo not given) | 3.163%
CC(C)c1nn(C)c(N(C)C)c1CNC1CCC(O)CC1 (stereo not given) | 13.16%
CCN(Cc1nc2c(cnn2C)c(=O)[nH]1)c1cc(C)ccc1C | -12.64%
CCc1nnc2n1CCN(c1nc3ccccc3o1)C2 | -17.82%
O=C(Nc1cccc(N2CCN(CC3CC3)CC2)c1)C1CCOC1 (stereo not given) | -7.118%
CC(=O)Nc1nc(C(=O)NC(C)c2ccncc2)cs1 (stereo not given) | -2.068%
O=C(O)CSc1nnc(-c2ccn[nH]2)n1-c1ccccc1Cl | -20.89%
COC(=O)C(C)Sc1nnnn1C1CCOCC1 (stereo not given) | -41.77%
O=C(NCc1ccccn1)NCc1ccc(Cl)s1 | 100.6%
CC(C)(C)NS(=O)(=O)c1ccccc1CNCc1cccc(O)c1 | -1.047%
Cc1nc(CN2CCC3(CCCN(Cc4cccnc4)C3)C2=O)cs1.O=C(O)C(F)(F)F.O=C(O)C(F)(F)F.O=C(O)C(F)(F)F (stereo not given) | 115.5%
O=C1CN(CCCNS(=O)(=O)c2cccc(C(=O)NC3CC3)c2)CCN1 | -1.221%
FC(F)(F)CCc1ncnn1-c1ccc2c(c1)OCO2 | -6.748%
CCOCC1CCN(C(=O)Nc2ccc(-c3csnn3)cc2)C1 (stereo not given) | -10.06%
O=C(NCCNC1CCN(c2nccs2)CC1)c1cccs1 | -5.805%
CC(C)CN(Cc1ccc(O)c(C(=O)O)c1)Cc1ccccn1 | -5.995%
O=C1NCCCCC1Sc1nnc(N2CCCC2)n1C1CC1 (stereo not given) | 5.697%
Cc1cc(-n2cncn2)ccc1C(=O)N(C)CC(F)(F)C(F)(F)F | -10.14%
Cc1ncccc1OC1(C(=O)NCCCN2CCOCC2)CCNCC1 | -8.588%
CC(C)CS(=O)(=O)N1C[C@H]2C[C@H](C(=O)NCc3ccccc3)[C@@H](C1)O2 | 6.255%
Cc1cc(C)n(CC2CCCN2C(=O)c2cnc3n[nH]c(C)c3c2)n1 (stereo not given) | 152.9%
Cc1ccc(S(N)(=O)=O)cc1C(=O)NC1CCCC1 | 60.38%
Cc1nc(CNc2nc3c(s2)c(C)nn3C)cs1 | -20.12%
Cc1cc(C)n(-c2cncc(NCCNC(=O)C(C)C)n2)n1 | 1.534%
Cc1nc(CNC(=O)CC2C(=O)NCCN2Cc2ccccc2C)n[nH]1 (stereo not given) | 4.07%
CC(C)N1C[C@@H]2OCC(=O)N(Cc3ccccc3)[C@@H]2C1 | 4.027%

SMILES | Percent Effect
Cc1c(C(=O)N[C@H]2CN(CCS(C)(=O)=O)C[C@@H]2C2CC2)cnn1C | 4.067%
CCN1C[C@H]2CCN(C(=O)Cc3cccc(OC)c3)CC[C@H]2S1(=O)=O | 109.3%
CCC(=O)N1CCC(c2cncc(Oc3cccnc3)n2)CC1 | 118.9%
O=C(CC(F)(F)F)NCC(O)c1ccc2ccccc2c1 (stereo not given) | -2.994%
COc1ccccc1-c1cc(C(=O)N2CCCC2)c2cnn(C)c2n1 | 117.8%
CC(C)NC(=O)N1CCN(c2ccc(Cl)nn2)C(=O)C1 | 110.8%
Cn1cc(N2CCCC(Nc3ccc4c(c3)NC(=O)CC4)C2=O)cn1 (stereo not given) | -4.573%
NC(=O)C1(Cc2ccc(-c3ccccc3)cc2)CCNC1 (stereo not given) | 156.4%
CCC(=O)NC1CCCN(C(=O)c2ccc(OCC3CC3)nc2)C1 (stereo not given) | -1.285%
Cc1ccc(OCCCNC(=O)NC(C)c2nncn2C)cc1 (stereo not given) | 6.672%
CC(C)OCCCNC(=O)c1ccc(-c2ccco2)[nH]c1=O | -5.072%
O=C(O)[C@@H]1CN(C(=O)c2cc(C3CC3)n[nH]2)C[C@H]1c1cccc(F)c1 | -7.697%
N#Cc1cccc(C(=O)N2CCc3c(COCC4CC4)cncc3C2)c1.O=C(O)C(F)(F)F | -0.2698%
CCCNC(=O)Cn1nc(C)c2cnn(C(C)(C)C)c2c1=O | 7.954%
CC(c1ccco1)n1cc(-c2cc(CN3CCCC3)cs2)nn1 (stereo not given) | 21.85%
Cc1nc(N(C)C)nc2c1COCC21CCN(C(=O)C2CC2)C1 (stereo not given) | 112%
CN(C)C[C@@H]1CCC[C@@H]2CN(c3nccc(C(F)(F)F)n3)C[C@@H]21.O=C(O)C(F)(F)F | -9.332%
COc1cccc(N2CCN(CCC(=O)NC3CCCCC3)CC2)c1 | 105.3%
CCN(CC)S(=O)(=O)NC(=O)c1cc(C)n(-c2ccccc2)n1 | 6.675%
COCC[C@]1(O)CCN(C(=O)c2cnn(C)c2)C[C@H]1C | -13.07%
CO[C@H]1C[C@@H]2CN(C(=O)Cc3ccc(C)s3)C[C@@H]2C1 | 123.2%
O=C(c1ccc2c(c1)OCCCO2)N1CCCCC1C1OCCO1 (stereo not given) | -8.172%
CCCC(C)C(=O)N1CCC(c2cc(N3CCOCC3)nc(C)n2)CC1 (stereo not given) | 8.426%
O=C(CSCc1ccncc1)NCC1CCN(C2CC2)C1 (stereo not given) | 13.02%
COc1ccc(CNCCc2ccn(-c3ccccc3)n2)cc1O | 7.82%
CCn1c(C2CCN(C(=O)c3cc(C4CC4)on3)CC2)nn(C)c1=O | 94.75%
CN(C)c1ncccc1CNC(=O)NCc1cccs1 | 101%

SMILES | Percent Effect
CCN(CC)S(=O)(=O)N1CCCN(CC(=O)NC(C)C)CC1 | -10.54%
Cc1cccc(-c2noc(CN3CCC(N4CCNC4=O)CC3)n2)c1 | 0.5199%
CC(C)(C)c1cc(NC(=O)CN(Cc2ccco2)Cc2cccs2)on1 | 15.1%
CC(C)n1cnc2c1C(C(=O)N1CCCC1)N(CC1CC1)CC2.O=C(O)C(F)(F)F (stereo not given) | 12.69%
COc1ccc(-c2n[nH]cc2CN2CCSCC2)c(OC)c1 | 5.008%
COc1ccc(C(=O)Nc2cnn(CC(=O)NC3CCCC3)c2)c(O)c1 | -2.411%
CN(C)C(CNC(=O)N(Cc1ccco1)C1CC1)c1cccs1 (stereo not given) | 11.82%
CN(C)c1ccccc1C(=O)N1CCOC2(CNCCOC2)C1 (stereo not given) | -52.05%
O=C(NCCCOc1cccnc1)c1cn(Cc2ccccc2F)nn1 | -6.028%
CN1CCN(Cc2cnc(S(=O)(=O)CC3CC3)n2CC2CCCO2)CC1 (stereo not given) | -10.61%
N#CC1(NC(=O)c2nccc3ccccc23)CCSCC1 | -2.14%
CC(C)Cn1cc(C(=O)NC2CCS(=O)(=O)C2)c2ccccc2c1=O (stereo not given) | 107.3%
Cc1nsc(NCCNS(=O)(=O)c2ccccc2)n1 | -9.26%
Cc1nnc(C(C)N2CCCN(Cc3noc(C4CC4)n3)CC2)o1 (stereo not given) | 5.084%
Cn1ccnc1CN(CCO)C(=O)C1CCN(C(=O)C2CC2)CC1 | -5.097%
NC(=O)c1csc(N2CCN(Cc3cccc4nsnc34)CC2)n1 | -1.05%
CC(C)Cn1cc(NC(=O)N2CCOC(c3ccccc3)C2)cn1 (stereo not given) | 2.646%
COc1cnc(C2(O)CCN(C(=O)c3ccncc3)CC2)c(OC)n1 | -4.993%
Cc1ccc(C#N)c(N2CCC(c3nccn3CCN(C)C)CC2)n1 | -3.51%
CN1CCN(C[C@H]2CC[C@@H](Cc3ccc4c(c3)OCO4)O2)CC1 | 5.044%
Cc1nc(C)c(C(=O)N2Cc3ccccc3OCC2Cn2ccnc2)s1 (stereo not given) | 70.21%
CCc1ncc(C(=O)N(CC)CCOC)cn1 | -25.3%
CCSC(C)c1nc(-c2ccc(C)nn2)no1 (stereo not given) | 3.709%
Cc1ccc(CN2CCc3ncnc(-c4ccncc4)c3CC2)o1.O=C(O)C(F)(F)F.O=C(O)C(F)(F)F | 96.83%
